This is one part of a sample in which hits are shown more often than they occur.
EphB4 ephrin blk: antagonists of human EphB4-ephrin-B2 interaction. P54760. EphB4 LBD / TNYL-RAW-Alexa532 peptide, fluorescence polarization. actives 0.15% (n = 97,000). inhibition, % at 7 µM;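 active = inhibition above the screen-wide mean inhibition plus 3 SD, cut at about 15% in these data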
hDAT+cocaine: human DAT dopamine uptake with cocaine, either direction; Q01959; B-score at 10 µM; actives 1.3% (n = 110,000); LLC-PK1 hDAT cells, [14C]-dopamine uptake with cocaine IC80; actives deviate in either direction;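 active = Z score or B-score, a plate-position-corrected score, falls beyond the plate's 99.7% confidence bounds, in either direction; inactive = both scores lie inside the 99.7% bounds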
D1 allo mod: allosteric modulators of human D1 dopamine receptor | P21728 | HEK293 D1, CRE-luciferase, dopamine EC30 potentiation; actives deviate in either direction | B-score at 10 µM | actives 5.9% (n = 58,000);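 active = luminescence count or its row- and column-corrected plate score outside the 99.7% band of the plate's sample wells, on either side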
Target sequence (P21728 whole entry, looked up): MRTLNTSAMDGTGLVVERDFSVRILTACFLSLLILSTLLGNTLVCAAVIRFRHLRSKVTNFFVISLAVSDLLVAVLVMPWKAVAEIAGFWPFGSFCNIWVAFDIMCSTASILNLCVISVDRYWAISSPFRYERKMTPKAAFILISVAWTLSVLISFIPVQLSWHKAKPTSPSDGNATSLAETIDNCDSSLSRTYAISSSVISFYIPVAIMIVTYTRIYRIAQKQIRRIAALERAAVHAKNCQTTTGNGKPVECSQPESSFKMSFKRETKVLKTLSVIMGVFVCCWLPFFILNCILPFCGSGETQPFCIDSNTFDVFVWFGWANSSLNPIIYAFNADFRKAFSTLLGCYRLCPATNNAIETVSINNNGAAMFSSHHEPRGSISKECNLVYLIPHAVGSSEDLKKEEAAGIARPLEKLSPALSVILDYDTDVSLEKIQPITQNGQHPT
D1 mod confirm: D1 receptor (human) allosteric modulation, confirmed. luminescence at 10 µM. actives 88% (n = 2,200). AID 642. HEK293 D1 CRE-luciferase, dopamine EC30 potentiation; stronger effect = higher value. shares compounds with D1 allo mod;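 active = luminescence in either of two replicates above the same-plate mean plus 3 SD of the low-dose dopamine control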
D1 ag no DA: activates D1 CRE-luciferase signal without dopamine present; luminescence at 10 µM; actives 0.8% (n = 1,900); AID 646; HEK293 D1 CRE-luciferase, luminescence, no dopamine; stronger effect = higher value; shares compounds with D1 allo mod; in the data active = luminescence above about 3900
Isoprot counter: alters isoproterenol CRE-luciferase response in HEK293 cells | HEK293 D1 CRE-luciferase, isoproterenol EC30 counter-screen | shares compounds with D1 allo mod | actives 63% (n = 2,200) | calls only at 10 µM;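 active = luminescence in either replicate above plate mean of wells with a partly effective reference agonist dose plus 3 SD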;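 note: isoproterenol raises cAMP through native beta-adrenoceptor Gs so signal bypasses D1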
Each line names hits and unclear results; the compound was inactive in the other large screens (follow-up assays come after a bar, where shown).

CC(C)(C)NCC(O)c1cc(O)cc(O)c1 (stereo unspecified)	D1 allo mod 8.1 (no result: EphB4 ephrin blk) | D1 mod confirm 7100 | D1 ag no DA inactive | Isoprot counter active
N#Cc1nc(-c2ccco2)oc1N1CCCC1	D1 allo mod 3.97 | D1 mod confirm 11548 | Isoprot counter active
O=C(OCn1nnc2ccccc2c1=O)C1CCN(S(=O)(=O)c2cccs2)CC1	D1 allo mod 4 (no result: EphB4 ephrin blk) | D1 mod confirm 11392 | D1 ag no DA inactive | Isoprot counter inactive
COc1ccc2cc(CN(CC3CCCO3)S(=O)(=O)c3ccccc3Cl)c(=O)[nH]c2c1 (stereo unspecified)	none (no result: D1 allo mod)
O=C1CC(c2ccsc2)c2cc3c(cc2N1)OCCO3 (stereo unspecified)	D1 allo mod 5.8 (no result: EphB4 ephrin blk) | D1 mod confirm 14472 | D1 ag no DA inactive | Isoprot counter inactive
CCOC(=O)c1c(C)[nH]c(C(=O)CN2C(=O)NC(C)(c3ccc4ccccc4c3)C2=O)c1C (stereo unspecified)	none (no result: D1 allo mod)
CCOc1ccc(Cc2nc(-c3nonc3N)no2)cc1OCC	D1 allo mod 7.7 (no result: EphB4 ephrin blk) | D1 mod confirm 13988 | D1 ag no DA inactive | Isoprot counter active
CC1(c2nnc(-c3cccc(Cl)c3)o2)CC(c2ccccc2F)=NO1 (stereo unspecified)	none (no result: EphB4 ephrin blk, D1 allo mod)
Cn1c(N)c(C#N)c2c(c1=S)COC(C)(C)C2	none (no result: hDAT+cocaine, D1 allo mod)
COc1ccc(-c2noc(CSc3nnc(-c4ccncc4)n3-c3ccc(F)cc3)n2)cc1OC	D1 allo mod 4.6 | D1 mod confirm 10824 | D1 ag no DA inactive | Isoprot counter inactive
COc1ccc(-c2[nH]ncc2Oc2ccccc2OC)c(O)c1	none
N#CC1=C(N)C(C#N)(C#N)C(c2cccnc2)C2CCCC=C12 (stereo unspecified)	none
CC(C)(C)OC(=O)NCCCC1=CC2=CC(=O)C(C)(OC(=O)C3CCCC3)C(=O)C2=CO1 (stereo unspecified)	none (no result: EphB4 ephrin blk, D1 allo mod)
NC(=S)NNC(=O)c1ccccc1	none (no result: D1 allo mod)
CC(=O)N1CCN(c2ccc(NC(=O)c3ccc(C)cc3)cc2)CC1	none (no result: D1 allo mod)
N#CC1=C(N)Oc2n[nH]c(-c3cccs3)c2C1c1ccsc1 (stereo unspecified)	D1 allo mod 4.43 | D1 mod confirm 6176 | D1 ag no DA inactive | Isoprot counter inactive
CC1CCN(c2nc3ccc(C(=O)N4CCN(Cc5ccc6c(c5)OCO6)CC4)cc3s2)CC1	none (no result: hDAT+cocaine, D1 allo mod)
COc1ccc(-c2noc(COc3ccc(C)c(C)c3)n2)cc1OC	D1 allo mod 4.5 | D1 mod confirm 9288 | Isoprot counter active
CC(C)OCCCN1CN(S(=O)(=O)c2cccc(Cl)c2)c2nc3ccccc3nc21	none (no result: D1 allo mod)
COc1ccc(CC(=O)Nc2ccc(-c3cn4ccccc4n3)cc2)cc1OC	none (no result: D1 allo mod)
OC1CCCN(c2c3c(nc4cc(-c5cccc(Cl)c5)nn24)CCC3)C1 (stereo unspecified)	D1 allo mod 3.3 | D1 mod confirm 16460 | D1 ag no DA inactive | Isoprot counter active
Nc1nc(SCC(=O)OCc2ccccc2)[nH]c(=O)c1NC(=O)c1ccco1	D1 allo mod 3.2 (no result: EphB4 ephrin blk) | D1 mod confirm 6284 | D1 ag no DA inactive | Isoprot counter inactive
COc1cccc(-c2noc(CCC(=O)Nc3cccnc3)n2)c1	none
Cc1cc(C)c2nc(SC(C)C#N)cc(C)c2c1 (stereo unspecified)	none (no result: D1 allo mod)
Cc1nc2ccccc2c2oc(C(=O)NCCN3CCN(C)CC3)cc12	D1 allo mod 2.6 | D1 mod confirm inactive | D1 ag no DA inactive | Isoprot counter inactive
Cc1cc(C)c(S(=O)(=O)N2CCOC2CNC(=O)C(=O)NCc2cccnc2)c(C)c1 (stereo unspecified)	none (no result: EphB4 ephrin blk, D1 allo mod)
N#CC1=C(N)Oc2n[nH]c(-c3cccs3)c2C1C1CCCCC1 (stereo unspecified)	none (no result: D1 allo mod)
Cc1nn(-c2ccccc2)c(C)c1C(=O)OCC(=O)N1CC(=O)Nc2ccccc21	none (no result: hDAT+cocaine)
O=C(CCc1n[nH]c(=O)[nH]c1=O)N1CCOCC1	none
N#CCCN1CCN(C(=S)c2ccc(-c3ccc(Cl)c(Cl)c3)o2)CC1	none
Cc1ccc(CN2C(=O)C3CCCN3c3ccc(S(=O)(=O)N4CCOCC4)cc32)cc1 (stereo unspecified)	none (no result: D1 allo mod)
CC(NC(=O)C1CCC(=O)N1Cc1ccc(F)cc1)c1ccc2c(c1)OCCO2 (stereo unspecified)	D1 allo mod 2.1 | D1 mod confirm inactive | D1 ag no DA inactive | Isoprot counter inactive
OCC[C@@H]1C[C@H](O)[C@@H](O)[C@]2(CCCO2)O1	none (no result: EphB4 ephrin blk, D1 allo mod)
O=C(NCCN1CCOCC1)NC1(C(F)(F)F)Oc2ccccc2O1	none
C=C(C)COc1ccc(-c2ncncc2Oc2ccc(OC)cc2)c(O)c1	none
O=C(CSCc1ccc(F)cc1)NCc1ccco1	none (no result: D1 allo mod)
CC(NC(=O)C1CCCC1)c1ccc2c(c1)OCCO2 (stereo unspecified)	none (no result: D1 allo mod)
OCC[C@H]1C[C@H](O)[C@@H](O)[C@@]2(CCCCO2)O1	none (no result: EphB4 ephrin blk, D1 allo mod)
C=CCSc1nc2c(c(=O)[nH]c(=O)n2C)n1C(C)C	D1 allo mod 9.5 | D1 mod confirm 11684 | D1 ag no DA inactive | Isoprot counter active
O=C(O)Cc1ccc(O)c(F)c1	none (no result: EphB4 ephrin blk, D1 allo mod)
CCOc1ccc(CNC(=O)CCCOc2cc(=O)n(C)c3ccccc23)cc1	none (no result: D1 allo mod)
CCOC(=O)c1cnn2c(C(F)(F)F)cc(-c3ccccc3)nc12	none (no result: EphB4 ephrin blk)
CN1CCc2c(sc3c2c(=O)n(-c2ccccc2)c2nnc(SCc4ccccc4)n32)C1	none (no result: EphB4 ephrin blk, D1 allo mod)
CCOc1ccccc1C1CC(=O)NC2=C1C(=O)CC(C)(C)C2 (stereo unspecified)	D1 allo mod 3.3 | D1 mod confirm inactive | D1 ag no DA inactive | Isoprot counter inactive
CCC(C)NC(=O)c1ccc(CS(=O)(=O)Cc2ccc(Cl)cc2)o1 (stereo unspecified)	none (no result: D1 allo mod)
CCN(CC)c1cc(CS(=O)c2ccccc2)nc(-c2ccccc2)n1 (stereo unspecified)	none (no result: D1 allo mod)
CSc1nnc2n(-c3ccccc3)c(=O)c3c4c(sc3n12)CCC4	D1 allo mod 17.2 | D1 mod confirm 18696 | D1 ag no DA inactive | Isoprot counter active
Cc1c(C(=O)Nc2ccc(Cl)cc2)c2ccccn2c1C(=O)c1ccc([N+](=O)[O-])cc1	none (no result: D1 allo mod)
CC1Cc2ccccc2N1C(=O)CSC1=NCCS1 (stereo unspecified)	none
CCCCn1cc(C(C)(C)C)c(C#N)c1NC(C)=O	D1 allo mod 6 | D1 mod confirm 9748 | D1 ag no DA inactive | Isoprot counter active
CC(C)OC(=O)CSc1nc2cccnc2n1-c1ccc(F)cc1	none (no result: D1 allo mod)
Cc1ccc(C2C(C#N)=C(N)Oc3n[nH]c(-c4cccs4)c32)s1 (stereo unspecified)	D1 allo mod 4.59 | D1 mod confirm 13468 | D1 ag no DA inactive | Isoprot counter inactive
COc1ccc(-c2cn3ccccc3n2)cc1OC	D1 allo mod 12 | D1 mod confirm 12712 | Isoprot counter active
COc1ccc(C2NC(=O)N(CCCC(=O)O)C(C)=C2C(=O)OCc2ccccc2)cc1 (stereo unspecified)	none (no result: EphB4 ephrin blk, D1 allo mod)
COc1cc(OC)c2c(-c3ccccc3)cc(=O)oc2c1C(CCN1CCCCC1)c1ccc2c(c1)OCO2 (stereo unspecified)	none (no result: EphB4 ephrin blk, D1 allo mod)
Cc1cc(C)nc(NC(=O)/C=C/c2ccc(Cl)cc2Cl)c1	none (no result: hDAT+cocaine, D1 allo mod)
NC(=O)c1oc2ccccc2c1NC(=O)c1ccccc1	none (no result: D1 allo mod)
CCOC(=O)c1cc2c(=O)n3ccccc3nc2n(C(C)C)c1=NC(=O)c1ccncc1	D1 allo mod 5.7 | D1 mod confirm 16620 | D1 ag no DA inactive | Isoprot counter active

From PubChem
